Screening results as filed in PubChem.
HP1b binding inh = HTS for Inhibitors of HP1-beta Chromodomain Interactions with Methylated Histone Tails. Chromobox protein homolog 1 (Homo sapiens), P83916. AlphaScreen HP1-beta / biotin-H3K9me3 peptide binding. Potency, µM (top dose mostly 114 µM), hits mostly inhibitors. 0.56% of 390,000 active. AID 540317, 2011; also: nearly all actives have a fitted effect of over 70% in size
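Compound inhibition of the preformed complex between 50 nM HP1-beta and 50 nM biotinylated H3K9me3 peptide was read by AlphaScreen. Buffer was PBS pH 7.4 with 0.01% Tween-20. Incubations ran 30 min at room temperature, with 10 ug/mL donor/acceptor beads.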
BAZ2B block = qHTS Assay for Inhibitors of BAZ2B; Bromodomain adjacent to zinc finger domain protein 2B (Homo sapiens), Q9UIF8; AlphaScreen BAZ2B-H3K14Ac peptide displacement; Potency, µM (doses to about 114 µM), actives largely listed as inhibitors; 4.4% of 360,000 active; also: nearly all actives have a fitted effect of over 60% in size
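Complex of BAZ2B and biotin-H3K14Ac (50 nM apiece) forms over 30 min at RT, then faces library compounds up to 110 uM for another 30 min; AlphaScreen beads added, 20 min dark incubation, luminescence read.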
JMJD2A Tudor inh = qHTS Assay for Inhibitors of JMJD2A-Tudor Domain | Lysine-specific demethylase 4A (Homo sapiens), O75164 | AlphaScreen JMJD2A-Tudor / H3K4me3 peptide binding | Potency, µM (titrated, usually from 114 µM), most hits filed as inhibitors | 4.4% of 390,000 active | AID 504339, 2011; also: nearly all actives have a fitted effect of over 50% in size
Sfp PPTase inh = qHTS Assay for Inhibitors of Bacillus subtilis Sfp phosphopantetheinyl transferase (PPTase). 4'-phosphopantetheinyl transferase ffp (Bacillus subtilis), Q9F4F7. Biochemical Sfp PPTase activity, qHTS. Potency, µM, hits mostly inhibitors. 3.5% of 310,000 active;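 also: the enzyme is Sfp with the accession as filed and its product quenches rhodamine fluorescence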
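Buffer: 50 mM Hepes-Na pH 7.6, 10 mM MgCl2, 0.01% Nonidet P-40, 0.01% BSA. Enzyme 15 nM, pre-exposed to compound 15 min; substrates then added and fluorescence change tracked over 30 min.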
G9a block = qHTS Assay for Inhibitors of Histone Lysine Methyltransferase G9a; G9a H3K9 monomethylation, AlphaScreen, 2 h; Potency, µM (highest dose often 102 µM), hits mostly inhibitors; 8.8% of 350,000 active; also: nearly all actives have a fitted effect of over 75% in size
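Enzyme 20 nM + cpd, 15 min RT; add b-H3K9 pep 500 nM / SAM 20 uM; 2 h RT; anti-H3K9me1 Ab 0.5 ug/mL + SA donor / anti-rabbit acceptor beads 20 ug/mL each, 10 min; AlphaScreen read.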
TDP1 inh = qHTS Assay for Inhibitors of Tyrosyl-DNA Phosphodiesterase (TDP1) | recombinant TDP1, AlphaScreen DNA substrate cleavage | AID 485290, 2010 | 0.28% of 350,000 active | Tyrosyl-DNA phosphodiesterase 1 (Homo sapiens), Q9NUW8 | Potency, µM (titrated, usually from 130 µM), most hits filed as inhibitors; also: nearly all actives have a fitted effect of over 40% in size
Target sequence (Q9NUW8 whole entry, looked up): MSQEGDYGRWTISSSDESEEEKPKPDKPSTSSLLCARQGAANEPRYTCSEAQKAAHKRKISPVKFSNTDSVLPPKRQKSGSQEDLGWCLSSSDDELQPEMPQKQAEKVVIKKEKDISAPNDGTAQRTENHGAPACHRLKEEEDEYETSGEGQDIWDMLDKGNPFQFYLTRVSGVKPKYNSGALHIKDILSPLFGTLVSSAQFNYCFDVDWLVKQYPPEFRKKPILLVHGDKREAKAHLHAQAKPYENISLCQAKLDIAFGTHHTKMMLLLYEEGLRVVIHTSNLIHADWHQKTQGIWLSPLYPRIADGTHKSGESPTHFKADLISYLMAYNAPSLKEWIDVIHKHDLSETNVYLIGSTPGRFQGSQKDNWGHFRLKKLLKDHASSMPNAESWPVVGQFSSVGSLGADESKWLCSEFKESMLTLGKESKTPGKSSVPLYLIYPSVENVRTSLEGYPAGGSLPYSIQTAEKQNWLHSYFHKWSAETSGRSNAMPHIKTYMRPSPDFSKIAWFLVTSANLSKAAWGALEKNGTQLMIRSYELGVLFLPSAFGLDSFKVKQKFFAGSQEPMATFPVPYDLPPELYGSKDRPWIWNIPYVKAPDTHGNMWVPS
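Steps: enzyme plus compound, 15 min RT; add biotin/phosphotyrosine-FITC oligonucleotide (15 nM final), react 5 min; add donor/acceptor beads (10 ug/ml final), 10 min; read AlphaScreen. Tdp1 at 1 nM final.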
Large screens that a line does not name were inactive. Sampled rows, rich in hits. Any-hit rate of the full collection: about 12%. Calls follow the shape of the dose curve; as a rule, active = well fitted curve in the direction sought with a large enough effect; inconclusive = small, poorly fitted or top-dose-only effect, or another doubt; inactive = no such curve, though single readings can be large; an effect the other way counts as inactive or inconclusive.

CCCCC(=O)NC(c1ccc(C(C)C)cc1)c1ccc2cccnc2c1O (centres undefined)	none (no result: TDP1 inh)
O=C(Oc1ccc(C(=S)N2CCOCC2)cc1)c1ccccc1	none
CC/C(=N\Nc1ccc([N+](=O)[O-])cc1[N+](=O)[O-])c1ccc(O)cc1	BAZ2B block 11µM (no result: TDP1 inh)
NS(=O)(=O)c1ccc(N=Nc2c(O)ccc3ccccc23)cc1	BAZ2B block inconclusive, G9a block 35µM
O=C(Cc1ccc(F)cc1)N/N=C/c1ccc(-c2ccc(Cl)c(C(=O)O)c2)o1	Sfp PPTase inh 28µM, G9a block inconclusive
C=C1c2cccc(OC)c2O[C@H](C(=O)OCC)[C@@H]1CC(CC)CCCC (some centres undefined)	TDP1 inh inconclusive (no result: BAZ2B block)
CCCCCCN1C=CC=C/C1=C/C=C(C#N)C#N	BAZ2B block 25µM, JMJD2A Tudor inh inconclusive, Sfp PPTase inh inconclusive, G9a block 45µM
Cc1cn(C2CCCCO2)c(=O)nc1NO (centres undefined)	JMJD2A Tudor inh 89µM (no result: BAZ2B block, Sfp PPTase inh, G9a block, TDP1 inh)
COC(=O)c1ccccc1NC(=O)[C@H]1O[C@@H]2OC(C)(C)O[C@@H]2[C@H]2OC(C)(C)O[C@H]21	none (no result: Sfp PPTase inh)
Cc1cc(N/N=C(/CCC(=O)O)C(=O)O)nc2ccccc12	BAZ2B block inconclusive, JMJD2A Tudor inh inconclusive, Sfp PPTase inh 50µM, G9a block 3.2µM
COc1ccc(CNC(=O)C(=O)NCC(c2cccnc2)N2CCN(c3ccccc3)CC2)cc1 (centres undefined)	none (no result: Sfp PPTase inh)
CCOC(=O)c1c(C)nc2c(c1-c1ccc(OC)c(OC)c1)C(=O)c1ccccc1-2	none
COc1ccccc1N(CC(=O)Nc1ccc(C)c(Cl)c1)S(=O)(=O)c1ccc(C)cc1	none (no result: Sfp PPTase inh, TDP1 inh)
COc1ccc(CN2CCNC(=O)C2CC(=O)NC2CCCC2)c(OC)c1 (centres undefined)	none
CC(=O)c1c(O)c(C)c(O)c2c1OC1=CC(=O)C(C(C)=O)C(=O)[C@@]12C (some centres undefined)	G9a block 50µM
Cc1cc(O)ccc1Nc1nc(-c2cccs2)cs1	BAZ2B block inconclusive, JMJD2A Tudor inh inconclusive, G9a block 45µM
COc1ccc(CCNCC(O)COc2cccc(Br)c2)cc1 (centres undefined)	none
CCN(CC)P(=O)(Nc1ccc(C)cc1Br)c1ccc(N(C)C)cc1NC(=O)c1ccco1 (centres undefined)	HP1b binding inh inconclusive, BAZ2B block inconclusive, JMJD2A Tudor inh 40µM, G9a block 40µM
O=C(NC(=S)NCc1ccccc1)c1cccnc1	none
CCOC(=O)CC(NCc1ccc(OC)c(OCC)c1)c1ccc(C)cc1 (centres undefined)	JMJD2A Tudor inh 56µM
Cc1cc(C(=O)OCC(=O)Nc2ccc(F)c(F)c2F)c(C)o1	JMJD2A Tudor inh 20µM
CCC(C)NC(=O)c1cc(-c2cccs2)nc2ccccc12 (centres undefined)	none (no result: TDP1 inh)
C=C(N(C)C)[C@]1(C)C[C@H]1[C@H](NC(=O)CNC(=O)OCc1ccccc1)c1ccccc1	none (no result: HP1b binding inh, BAZ2B block, JMJD2A Tudor inh, G9a block)
CCN(CC)c1ccc(NC(=O)c2ccccc2F)cc1S(=O)(=O)Nc1ccccc1OC	HP1b binding inh inconclusive, JMJD2A Tudor inh inconclusive, Sfp PPTase inh 14µM, G9a block 6.3µM
CS(=O)(=O)N1CCC2(CC1)CN(c1ccccn1)C2	none (no result: HP1b binding inh, BAZ2B block, JMJD2A Tudor inh, TDP1 inh)
COc1ccc(NC(=O)[C@H](C)NC(=O)C2CCN(S(=O)(=O)c3ccc(C)cc3)CC2)cc1	none
Cc1ccc(NC(=O)c2ccco2)c(NC(=O)c2ccccc2)c1	none (no result: TDP1 inh)
N#Cc1c(C#N)c(O)c2ccccc2c1O	Sfp PPTase inh 13µM, G9a block 2µM
